# Data reported in article PMC13541613, “GHT-SELEX demonstrates unexpectedly high intrinsic sequence specificity and complex DNA binding of many human transcription factors”.
# Biological target: ZNF721 DBD2 (Homo sapiens, UniProt Q8TF20-2 395-923)
# Test: HT-SELEX; 20 mM HEPES pH 7, 140 mM KCl, 5 mM NaCl, 1 mM K2HPO4, 2 mM MgSO4, 100 uM EGTA, ZnSO4, 0.1% Tween20; room temperature, 1 h; high values mean tight binding
# Details: protein: ivt; tags: eGFP (N-terminal); dsDNA, one strand shown
# How it was run: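 In HEPES/KCl low-stringency buffer with Tween20, a bead-immobilised tagged transcription factor (full-length or DNA-binding-domain fragment, from HEK293 lysate or cell-free extract) was incubated with a randomized 40-base DNA library for 1 h at room temperature. DNA retained after washing was heat-eluted, amplified by PCR over successive cycles and Illumina-sequenced, giving ~3 million 60 bp reads per sample. The reported binding signal, a relative k-mer count in those selected reads, rises with tighter binding.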
# Chain of ZNF721 DBD2 (Q8TF20 383-911): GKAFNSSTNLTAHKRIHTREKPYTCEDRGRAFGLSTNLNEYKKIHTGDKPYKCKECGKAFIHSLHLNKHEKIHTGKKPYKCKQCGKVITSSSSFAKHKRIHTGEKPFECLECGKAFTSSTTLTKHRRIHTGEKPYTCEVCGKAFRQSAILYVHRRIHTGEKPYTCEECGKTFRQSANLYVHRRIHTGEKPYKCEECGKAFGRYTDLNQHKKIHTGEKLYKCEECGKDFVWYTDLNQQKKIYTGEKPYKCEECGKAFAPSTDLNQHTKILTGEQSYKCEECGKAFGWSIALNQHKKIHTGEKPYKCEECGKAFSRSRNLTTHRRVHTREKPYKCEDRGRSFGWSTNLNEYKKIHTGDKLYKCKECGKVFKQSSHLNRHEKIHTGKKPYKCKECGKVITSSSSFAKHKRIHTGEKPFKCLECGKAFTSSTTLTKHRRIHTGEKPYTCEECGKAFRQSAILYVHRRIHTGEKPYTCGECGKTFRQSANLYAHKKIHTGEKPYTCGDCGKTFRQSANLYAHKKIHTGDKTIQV
row,Sequence,binding signal
1,CACCGCCCAC,0.00372 relative 10-mer count
2,AAAGAAGCTA,0.00132 relative 10-mer count
3,CCGCCTCCCC,0.00204 relative 10-mer count
4,CACCACCCCA,0.00683 relative 10-mer count
5,AAGGCATACC,0.114 relative 10-mer count
6,GCCACCCCAC,0.00491 relative 10-mer count
7,CCCCCGCTCC,0.00144 relative 10-mer count
8,GCTTTTTTCA,0.0334 relative 10-mer count
9,CCCCCCACCG,0.0036 relative 10-mer count
10,CACCCGCCCA,0.0024 relative 10-mer count
11,CCCATCCCCA,0.00551 relative 10-mer count
12,CCGACCACCC,0.00443 relative 10-mer count
13,CCCACCCCAA,0.00575 relative 10-mer count
14,GTGGGGTGGA,0.00539 relative 10-mer count
15,CCCGCCCCCA,0.00132 relative 10-mer count
16,CGCCCCACCC,0.00312 relative 10-mer count
17,AAAGCAGGGT,0.337 relative 10-mer count
18,CCCCCACCTC,0.00551 relative 10-mer count
19,CGCCCCCGCC,0.00216 relative 10-mer count
20,CTCCCCCCCA,0.00587 relative 10-mer count

row,Sequence,binding signal
1,CCACCTACCC,0.00455 relative 10-mer count
2,CCCCCCGACC,0.00288 relative 10-mer count
3,CGCCCCCCGC,0.00384 relative 10-mer count
4,CCCACCACCC,0.00635 relative 10-mer count
5,GACCCACCCC,0.0018 relative 10-mer count
6,GCGTACCCTA,0.0775 relative 10-mer count
7,CCCACCCACA,0.00959 relative 10-mer count
8,CCCCCAACCA,0.00503 relative 10-mer count
9,CCGCCGCCCC,0.00168 relative 10-mer count
10,AAGCAGCGTA,0.201 relative 10-mer count
11,AAAAAAAACA,0.252 relative 10-mer count
12,AAAAAAAAAG,0.0982 relative 10-mer count
13,CCCCCCGCCC,0.00336 relative 10-mer count
14,CAAAAAAGCA,0.17 relative 10-mer count
15,CCCACCCGAC,0.00479 relative 10-mer count
16,CGGAAAAAAG,0.0288 relative 10-mer count
17,GGTGGGTGGA,0.00611 relative 10-mer count
18,ACCCCCCCAC,0.00695 relative 10-mer count
19,ATGGGGTGGG,0.00551 relative 10-mer count
20,CCACCACACC,0.00587 relative 10-mer count
